Source: PubChem BioAssay (NCATS)
Results filed as inconclusive are left out. A call without a number means that no potency is given here. Calls of active or inactive are those of the source. The call rests on the fitted dose curve; in most records, active means well fitted cell-killing curve with a large enough effect; inconclusive means small, poorly fitted or top-dose-only effect; inactive means flat fitted curve, though single readings scatter.

Assay: Cell Viability - LYMP2-011 (AID 969); further: nearly all actives have a fitted effect of over 60% in size
Settings: LYMP2-011 lymphoblastoid cells viability; series mostly up to 92.2 µM
From the text: NIH Chemical Genomics Center [NCGC]
NIH Molecular Libraries Screening Centers Network [MLSCN]
National Institutes of Environmental Health Sciences [NIEHS]
National Toxicology Program [NTP]
We have developed a 1536-well cell-based assay for quantitative high throughput screening (qHTS) against a number of cell lines to determine in vitro cytotoxicity of small molecules. This particular assay uses a human lymphoblastoid cell line (LYMP2-011) purchased from Coriell Institute for Medical Research.
NCGC Assay Protocol Summary:
The CellTiter-Glo luminescent cell viability assay (Promega) is a homogeneous method to measure the number of viable cells in culture. The end point readout of this assay is based on quantitation of intracellular ATP, an indicator of metabolic activity, using the luciferase reaction. Luciferase catalyzes the oxidation of beetle Luciferin to oxyluciferin and light in the presence of ATP. The luminescent signal is proportional to amount of ATP present.
Using the CellTiter-Glo luminescent cell viability assay, the amount of cellular ATP was measured in the lymphoblastoid cell line with complete culture medium following compound treatment for 24 hours. The assay was performed in opaque white Kalypsys 1536-well plates. In the screen, tetraoctylammonium bromide was used as positive control. Library compounds were measured for their ability to cause acute toxicity in the cell line, as reflected by a decrease in intracellular ATP levels, in a concentration-dependent manner. […] AC50 values were determined from concentration-response data modeled with the standard Hill equation.
qHTS protocol for CellTiter Glo lymphoblastoid cellular assay
[Step] [Parameter] [Value] [Description]
1. Reagent; 5 uL; 2500 lymphoblastoid cells/well
2. Time; 5 hr; 37 C incubation
4. Controls; 23 nL; Tetraoctylammonium bromide 6.4pM to 92 uM
5. Time; 24 hr; 37 C incubation
6. Reagent; 5 uL; CellTiter Glo reagent
7. Time; 30 min; Room Temperature
8. Detection; Luminescence; Viewlux plate reader
Keywords: cell viability, cytotoxicity, lymphoblastoid cell line, luminescence, NTPHTS, NTPHTS_NCGC, NIEHS, DSSTox, MLSMR, MLSCN, NIH Roadmap, qHTS, NCGC
With `Cc1cccc2sc(N)nc12` the Potency was “inactive”. For `C=C(C)C1CC=C(C)C(OC(C)=O)C1` (stereo not given), the Potency was “inactive”. With `CC1CCCO1` (stereo not given) the Potency was “inactive”. In the case of `Clc1cc(Cl)cc(Cl)c1`, the Potency is reported as “inactive”. With `CCOc1ccc(NC(C)=O)cc1N` the Potency was “inactive”. For `CCOc1cc(OCC)c(C(C)=O)cc1OCC`, the Potency was “inactive”. With `c1ccc2c(c1)ccc1ncccc12` the Potency was “inactive”. In the case of `OCCO`, the Potency is reported as “inactive”. In the case of `Nc1ccccc1S(=O)(=O)O`, the Potency is reported as “inactive”. With `CC/C(C)=N/O` the Potency was “inactive”. In the case of `CC(=O)CC(C)C`, the Potency is reported as “inactive”. In the case of `Nc1cccc(S(=O)(=O)O)c1`, the Potency is reported as “inactive”. For `Cc1ccc(C)cc1`, the Potency was “inactive”. For `O=C(O)c1ccccc1[N+](=O)[O-]`, the Potency was “inactive”. With `O=[N+]([O-])c1cccc(Cl)c1` the Potency was “inactive”. In the case of `CC(C)(O)CCC(C)(C)O`, the Potency is reported as “inactive”. In the case of `CCCCCCC=O`, the Potency is reported as “inactive”. With `Cc1cccc(C)c1O` the Potency was “inactive”. In the case of `CCOc1ccccc1N`, the Potency is reported as “inactive”. In the case of `COc1ccc(N)c(OC)c1`, the Potency is reported as “inactive”. In the case of `CCC(C)(C)C(=O)O`, the Potency is reported as “inactive”. In the case of `C=CCCCCCCC=C`, the Potency is reported as “inactive”. With `Cc1cc(C)cc(O)c1` the Potency was “inactive”. In the case of `CC(C)N=C=NC(C)C`, the Potency is reported as “inactive”. For `NS(=O)(=O)O`, the Potency was “inactive”. For `OC/C(Br)=C(\Br)CO`, the Potency was “inactive”. With `C=CC(=O)OCCCC` the Potency was “inactive”. For `O=Cc1ccccc1Cl`, the Potency was “inactive”. For `Cc1cccc(C)c1`, the Potency was “inactive”. In the case of `Cc1cc([N+](=O)[O-])ccc1N`, the Potency is reported as “inactive”. In the case of `NC(=S)NNC(N)=S`, the Potency is reported as “inactive”. In the case of `C=CCCCC`, the Potency is reported as “inactive”. In the case of `C=CCn1c(=O)n(CC=C)c(=O)n(CC=C)c1=O`, the Potency is reported as “inactive”. In the case of `CCCCCCO`, the Potency is reported as “inactive”. With `CC(C=O)Cc1ccc(C(C)(C)C)cc1` (stereo not given) the Potency was “inactive”. For `CCOCC(=O)O`, the Potency was “inactive”. In the case of `FC(F)(F)c1ccccc1Cl`, the Potency is reported as “inactive”. In the case of `COc1cccc(N)c1`, the Potency is reported as “inactive”. With `CC(=O)c1cc(C)oc1C` the Potency was “inactive”. For `CCC(C)=O`, the Potency was “inactive”.
